Among the data in ChEMBL document CHEMBL4513146, “CO-ADD screening of Karazin Kharkiv National University (Ukraine) compounds” are Inhibition values, retold here.

In general, Inhibition refers to the relative decrease from the control value, in per cent.

Entries with a potency or affinity are not part of this list.

One assay concerns Klebsiella pneumoniae. The conditions noted are these: Concentration 32 ug.mL-1;; ASSAY_TEST Inhibition of Bacterial Growth; detection method Absorption (OD600); MEDIA CAMHB; plate type 384well; NBS; CORNING #3640; time 18 hr.
The test system of another assay is Candida albicans. The following applies: Concentration 32 ug.mL-1; ASSAY_TEST Inhibition of Fungal Growth; detection method Absorption (OD530).
Another assay relates to Cryptococcus neoformans. The conditions noted are these: Concentration 32 ug.mL-1; ASSAY_TEST Inhibition of Fungal Growth; detection method Resazurin; Absorption (OD600-OD570); plate type 384well; NBS; CORNING #3640. In general terms: Resazurin is reduced to fluorescent resorufin, in cell work by metabolically active cells.

For the compound `Cc1nnc2c(SCC(=O)Nc3ccc(Br)cc3F)nc3ccccc3n12`, the Inhibition with Klebsiella pneumoniae is given as 10.56%; in the assay on Candida albicans, 0.1%; with Cryptococcus neoformans, -6.82%.

`COc1ccc(CN(c2ccc(F)c(F)c2)S(=O)(=O)c2ccc3nncn3c2)cc1`: the Inhibition with Klebsiella pneumoniae is recorded as 12.63%; with Candida albicans it was 0.74%; with Cryptococcus neoformans it was -4.76%.

Consider `O=C(Cn1nc2ccc(SCc3ccc(Cl)cc3)nn2c1=O)Nc1ccccc1`, for which the Inhibition is reported as 9.67% in the assay on Klebsiella pneumoniae, 9.5% in the assay on Candida albicans and -21.41% in the assay on Cryptococcus neoformans.

As to `O=C(Cn1nc2c3cc(-c4ccc(Cl)cc4)nn3ccn2c1=O)NC1CCCC1`, the figures for the Inhibition in the assay on Klebsiella pneumoniae, in the assay with Candida albicans and with Cryptococcus neoformans were 4.67%, 2.49% and -18.35%, respectively.

Take `Cc1nnc2ccc(S(=O)(=O)N(Cc3ccccc3F)c3cccc(Cl)c3)cn12`: the Inhibition is listed as 8.99% in the assay on Klebsiella pneumoniae, -0.66% with Candida albicans and -11.57% with Cryptococcus neoformans.

Take `CCCCc1ccc(NC(=O)CSc2nc3ccccc3n3c(C(C)C)nnc23)cc1`: the values for the Inhibition in the assay with Klebsiella pneumoniae, with Candida albicans and in the assay with Cryptococcus neoformans were 2.68%, 2.13% and -2.44%, respectively.

Turning to `COc1ccc(CNC(=O)CCc2nnc3c4cc(-c5ccc(Cl)cc5)nn4ccn23)cc1OC`, the figures for the Inhibition in the assay on Klebsiella pneumoniae, in the assay with Candida albicans and with Cryptococcus neoformans were 10.48%, 1.41% and -19.71%, respectively.

Consider `Cc1ccc(-c2cc3c4nn(CC(=O)Nc5ccc6c(c5)OCCO6)c(=O)n4ccn3n2)cc1C`, for which the Inhibition in the assay with Klebsiella pneumoniae is reported as 12.57%; in the assay with Candida albicans, 1.55%; with Cryptococcus neoformans, -15.09%.

As for `CCc1ccc(N(Cc2cccc(OC)c2)S(=O)(=O)c2cccn3c(C)nnc23)cc1`, the figures for the Inhibition in the assay with Klebsiella pneumoniae, with Candida albicans and in the assay with Cryptococcus neoformans were -1.7%, -0.37% and -7.84%, respectively.

As to `O=C(Cn1nc2n(Cc3ccccc3)c(=O)c3ccccc3n2c1=O)Nc1ccc2c(c1)OCO2`, the values for the Inhibition in the assay with Klebsiella pneumoniae, in the assay with Candida albicans and in the assay with Cryptococcus neoformans were 2.83%, 0.36% and -11.06%, respectively.

On to `COc1ccc(-n2ccn3c(-c4ccc([N+](=O)[O-])cc4)nnc3c2=O)cc1`, for which the Inhibition in the assay on Klebsiella pneumoniae is recorded as 13.7%; with Candida albicans, -0.61%; with Cryptococcus neoformans, -26.2%.

In the case of `COc1cccc(-n2ccn3c(SCC(=O)N4CCN(c5ccc(F)cc5)CC4)nnc3c2=O)c1`, the Inhibition with Klebsiella pneumoniae is recorded as 8.66%; in the assay with Candida albicans, 0.06%; with Cryptococcus neoformans, -10.47%.

Take `COc1ccccc1CNC(=O)Cn1nc2c(SCc3ccc(Cl)cc3)nccn2c1=O`: the Inhibition with Klebsiella pneumoniae is 9.05%; in the assay with Candida albicans it was 2.3%; with Cryptococcus neoformans it was -6.8%.

For `Cc1ccc(CNC(=O)CSc2nnc3c(=O)n(-c4ccccc4)ccn23)cc1`, the Inhibition in the assay with Klebsiella pneumoniae is 13.24%; in the assay with Candida albicans, 3.44%; in the assay with Cryptococcus neoformans, -18.23%.

`CC(C)(C)NC(=O)Cn1nc2n(Cc3ccco3)c(=O)c3sccc3n2c1=O`: the Inhibition was 9.07% in the assay on Klebsiella pneumoniae, 1.61% in the assay with Candida albicans and -14.16% in the assay on Cryptococcus neoformans.

For the compound `COc1ccc(CNC(=O)Cn2nc3c(N4CC(C)CC(C)C4)nccn3c2=O)cc1` (centres undefined), the Inhibition was -3.24% in the assay on Klebsiella pneumoniae, 4.41% in the assay with Candida albicans and -8.27% in the assay on Cryptococcus neoformans.

Turning to `N#Cc1ccccc1NC(=O)Cn1nc2c(Oc3ccccc3)nccn2c1=O`, the figures for the Inhibition in the assay with Klebsiella pneumoniae, in the assay with Candida albicans and in the assay with Cryptococcus neoformans were 2.81%, -0.12% and -5.65%, respectively.

For `Cc1ccccc1CN(c1ccc(C(C)C)cc1)S(=O)(=O)c1cccn2cnnc12`, the Inhibition is 21.6% with Klebsiella pneumoniae, 3.03% in the assay on Candida albicans and -21.28% in the assay on Cryptococcus neoformans.

As to `Cc1cc(C)cc(NC(=O)Cn2nc3c(N4CCCC4)nccn3c2=O)c1`, the results for the Inhibition with Klebsiella pneumoniae, in the assay with Candida albicans and in the assay with Cryptococcus neoformans were 18.22%, 0.29% and -23.65%, respectively.

Turning to `CC(C)NC(=O)CSc1nnc2c(=O)n(-c3ccccc3)ccn12`, the Inhibition is 11.98% with Klebsiella pneumoniae, 2.07% with Candida albicans and -5.87% in the assay on Cryptococcus neoformans.

For the compound `O=C(Cn1nc2c(SC3CCCCC3)nccn2c1=O)Nc1ccc(Br)cc1`, the Inhibition in the assay with Klebsiella pneumoniae was 6.54%; in the assay on Candida albicans, 6.38%; with Cryptococcus neoformans, -23.31%.

Take `Cc1nnc2ccc(S(=O)(=O)N(Cc3cccc(F)c3)c3ccc(Cl)cc3)cn12`: the Inhibition is recorded as 10.33% in the assay with Klebsiella pneumoniae, -0.68% with Candida albicans and -10.1% in the assay with Cryptococcus neoformans.

As for `O=C(Cn1nc2ccc(Sc3cccc(F)c3)nn2c1=O)NCc1ccc(Cl)cc1`, the Inhibition with Klebsiella pneumoniae is 0.3%; in the assay with Candida albicans, 1.92%; in the assay on Cryptococcus neoformans it was -3.51%.

`O=C(Cn1nc2c(N3CCOCC3)nccn2c1=O)NCc1ccccc1Cl`: the Inhibition is on record as 10.56% in the assay on Klebsiella pneumoniae, 3.88% in the assay with Candida albicans and -5.18% with Cryptococcus neoformans.

Turning to `CCc1ccccc1Sc1nccn2c(=O)n(CC(=O)N3CCN(c4ccc(F)cc4)CC3)nc12`, the Inhibition was 3.21% in the assay with Klebsiella pneumoniae, 4.71% in the assay on Candida albicans and -7.3% in the assay on Cryptococcus neoformans.

Consider `O=C(CSc1nnc2c(=O)n(-c3ccc(Br)cc3)ccn12)Nc1cccc(F)c1`, for which the values for the Inhibition in the assay on Klebsiella pneumoniae, in the assay with Candida albicans and in the assay on Cryptococcus neoformans were 8.72%, 6.18% and -18.67%, respectively.

Turning to `COc1ccc(NC(=O)Cn2nc3cc(C)nc(Nc4ccc(F)cc4)n3c2=O)cc1F`, the Inhibition is on record as 11.33% with Klebsiella pneumoniae, 2.69% in the assay with Candida albicans and -3.63% in the assay on Cryptococcus neoformans.

In the case of `Cc1ccc(-c2ccc3nn(CC(=O)N4CCN(c5ccccc5F)CC4)c(=O)n3n2)cc1C`, the values for the Inhibition in the assay on Klebsiella pneumoniae, with Candida albicans and in the assay on Cryptococcus neoformans were 9.79%, 0.84% and -7.8%, respectively.
